molecular target: GABARAPL2, P60520; experiment: median log2 fold change of GCK-ALFA target abundance (FLAG IP / Myc IP barcode read proportion) (log2 ratio); each designed protein is fused to an ALFA-tag nanobody in HEK293 cells to bring the named protein to FLAG-tagged glucokinase (GCK); Myc marks an untargeted standard; higher = target protein stabilised (more abundant); conditions: target protein: 3xFLAG-MCP-GCK-ALFA reporter; HEK293 landing pad (RPLP)
Procedure, shortened: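 The readout is target abundance, the per-binder median log2 ratio of FLAG to Myc barcode read proportions. It came from HEK293 landing-pad cells carrying a recombined ALFA-nanobody-fused binder library, induced with 2 μg mL^−1 doxycycline and transfected with a plasmid for a FLAG-tagged target and a Myc-tagged standard. After 48 h, lysates were immunoprecipitated with anti-FLAG and anti-Myc, and circular RNA barcodes were reverse transcribed, amplified and sequenced. Each barcode needed a proportion of at least 10^−7 in both replicates and each binder at least 3 barcodes per replicate, a pseudocount of 10^−6 was added, and the replicates were pooled.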

GABARAPL2, P60520, sequence (P60520 whole entry, the tested form may be a part): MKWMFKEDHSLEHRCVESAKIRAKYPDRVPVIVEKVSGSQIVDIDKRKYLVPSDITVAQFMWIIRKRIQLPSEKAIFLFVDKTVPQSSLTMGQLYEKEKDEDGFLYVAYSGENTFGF

Row | Binder | median log2 fold change
1 | GBRAPL2_128_7289 (protein) MKLVTLDIDIENEEEFKLAKKVLEELAKKGSPAVADLANAALDMVEEAEKDGYNEKVSVADILSEEDAEELKKLLEELAKKYGEEKVKKIIKLEIDELPP | -0.0985
2 | GBRAPL2_128_7282 (protein) MKLVTIDVTVENEEEYNLAVEVFDEIIEEGSEKVADLADAAKDMLESSKENGYKENVSVADILSDEDAEELRELFEELAKKYGEEKVKKIIELTIDDLPP | -0.381
3 | GBRAPL2_128_7283 (protein) MKLVEIDITVKNEEEYKLAKEVLKEIAEKGSPAVAKLADAALDMLESEKEEGFKDGVTVADILTEEEAEELKKLYEELAKKYGEEKVKKIIELTVDDIPP | -0.458
4 | GBRAPL2_128_7274 (protein) MKIVEIDIDIKNEEQYELALEVLDRIAANSSPAVADLADAARDLAESAKEEGFDENVSAVDVLSDEDAAELQAIYDEIAAELGEEKVNSVVKLTIDPLEP | -0.506
5 | GBRAPL2_128_7278 (protein) MKLVEIDIDIKNEEEYELAKKVLKRIAEEGSPEVSKLADAALDLVEENKEEGFKYSRTVVDILSEEDAEELKELFEKLAEEYGKEKVEKVIKLEIDDIPP | 0.112
6 | GBRAPL2_128_7280 (protein) MKLVEISVTVENEEEYELAKKVLTEIAEKGSPEVAKLADAALDLVESNKEDGFDEAVVAVDILSEEDAEELKELYEELAEKYGKEKVEKVIQVEVDDIPP | -0.794
7 | GBRAPL2_128_7295 (protein) MKIVEIDIDIKNEEEAELVKEIFKEIAEKSSPEIKKLMDAAIDMVESLKEDGYDEKGTVVDILSKEDAEELKKLYEEEAEKYGKEKVEKIIKLEISDIPP | -0.663
8 | GBRAPL2_128_7294 (protein) MKIVEIDLDIKNEEEANLAKEILKEIAAKSSEKVKDLMDAAIDMVESLEEDGYDEKATVVDVLSEEDAEELKKLYEEEAKKYGEEKVNKIIKLEISDIPP | 0.042
9 | GBRAPL2_151_7302 (protein) SWKEKIIKALEEAAKIAEEAVEKLSESQELEKTEFELIAGGLDALRALIEETDDEEEIRRLARRAAELTKDGAEIAKKLGLEEEAEKFEKRAKELEELAE | 0.2
10 | GBRAPL2_128_7284 (protein) MKLVEIDITVKNEEEYELVLKVLTEIAERGSPAVAKLADAAKDMVEEEKKEGFKDGVTVADVLSDEDAAELKALYEELAEKYGKEKVNKHIKLTVDDLPP | -0.0335
11 | GBRAPL2_128_7276 (protein) KKIVSIDVDLKDEESYELALKILEEIAEKSSPKVKELAEAAKDLAEAAKEEGFGETVTAVDILSDEEVEELKKIYAEIKKKYGEEKVNSVVKIEIDELKP | -0.258
12 | GBRAPL2_128_7273 (protein) MYLVEIDIDVKDEESYNLAVEILDEIAKNSSEKVKDLAEAARDMAEIAYENGFDEKVVVVDIVSEEEAEELKKIYEEIKKKKGEEKVNSVVELEIDEVEP | -0.586
13 | GBRAPL2_128_7287 (protein) MKLVTIDITIENEEEYELAEKVLEELARRGSPAVADLADAALDMVRSAKEDGYNENVAVTDILSPEDAAELKALLEELAKEYGEEKVNRIIKLEVDDIPP | -0.633
14 | GBRAPL2_151_7301 (protein) SWKEEAIKALEEAAKIAEEAVEKLSEEQELEKTEFELIAGGMDALKALIEETDDEELIKKYVERGAELVKDAAEIAKELGLEELAKKFEKLAKELEKLSK | 0.0733
15 | GBRAPL2_128_7299 (protein) MKLVEIDITIENKEEAELVKKILEEIAKKGSEEVKKLADAAKDLAETLAEEGYGEKGTVVDILSDEDAEELKKLYEELAEKYGKEKVEKRIKLEVDDIPP | -0.468
16 | GBRAPL2_128_7292 (protein) MKLVEIDLDIKNEEEYELAKKVLTELARESSPAVADLANAALDMVEEAKKDGFKDKYVVADVLSPEDAAELEALFNRLAERYGAEKVRKVIQLEVSDIPP | -0.166

Row | Binder | median log2 fold change
17 | GBRAPL2_128_7291 (protein) MKLVEISVKVENEEEYELAKKVLSDIAEKSSPEVAKLADAARDMLEENKEEGYNVGVTVADILSEEQAEELRKLFEEVAKEYGKEKVEKIIELTVDDLPP | 0.0557
18 | GBRAPL2_151_7303 (protein) GWKEEAIKALEEAAKAAEEAAKALSPEHELERTELELLAGGFEADAILIEETDDEEEIKRLVKEAAEMAKDAAKLAKKLGLEKEAKKLEKIAEKLKKLAE | 0.179
19 | GBRAPL2_151_7305 (protein) SEKEKAIELLEEAAKAAEEAIKKLSEEQELAKTEFELIAGGLEALAILVEETDDEEEIKRLIKEAAELTEDAAKLAEELGLEEEAKKLKEISKELKKLAE | -0.356
20 | GBRAPL2_128_7293 (protein) MKIVEVDIEIKNEEEAEKVKAAFDEIAERGSPAVAKLADAAKDMAESLLEDGFDEKGTVVDVLSDEDAAELRELYEELAKEYGEEFMNENIKLTIDDIPP | -0.421
21 | GBRAPL2_128_7296 (protein) MKIVEIDIDVENEEEAELVLEILEEISKKSSPEVKKLMDAAKDMVESLKEDGYDEKATVVDILSEEDAKELEELYKEEAKKYGEEKVKKIIKLEIDEIPP | -0.305
22 | GBRAPL2_128_7279 (protein) MKIVEIDIDVENEEEYKLAKEVLEKIAEEGSPEVAKLADAALDLVEENEEDGFDEKFTAVDILSEEDAEELKELFEELAEKLGKEKVEKVIKLEIDDIPP | -0.539
23 | GBRAPL2_128_7290 (protein) MKLVTIDVTIKNEEEYNLAVKVLKELAEKGSPKVADLADAARDMVEEAKKEGYNENVSVADILSEEDAEELKKLYEELAKKYGEEKVKSIIKLTIDDIPP | -0.128
24 | GBRAPL2_151_7304 (protein) GWKEEAIKALEKAAKAAEEAAAALPESQELERTELELLAGGFEADAILIEETDDEEEIKRLVKEAAERAEDAAKLAKKLGLEEQAKKLEKIAKELKKLAK | 0.0343
25 | GBRAPL2_128_7286 (protein) MKLVEIDIDIKNKEEYELAKAVLDDIAKNSSPKVAKLADAAKDMAEEAAKEGYKEKVTVADILTDEEAEELKKLLEELKEKYGKEKVEKVIKLTVDDLPP | -0.551
26 | GBRAPL2_128_7288 (protein) MKLVTLDVDVEDEEEYELALEVLTRLAERGSPAVARLADAARDMVEEAKEEGYDEEVAVTDILSEEDAEELRALYEELAAELGAERVSRVIRLEVDDLPP | -0.203
27 | GBRAPL2_128_7297 (protein) MKLVEIDIDINNEEEAKLVIEVLEEIAKEGSEEVKKLAEAAKDLAESLAEEGYGEKGTVVDILSEEDAKELKELYEKLSKKYGKEKIEKRIKLEVDDIPP | -0.194
28 | GBRAPL2_151_7300 (protein) EWKEEAIKALEEAAKIAEEAVEKLDESQELEKTEFELIAGGLDALKALIEETDDEEKIREYVKRGAELVKDAAKIAKELGLEEEAKKFEKLAKKLEELSK | 0.271
29 | GBRAPL2_128_7298 (protein) MKLVEIDIDIENEEEAKLVLEILDEIAKRGSPEVKKLADAAKDLAESLAESGYGEKGTVVDILSEEDAEELKKLYEELAKEYGEEKVKKRIKLEVDDIPP | -0.397
30 | GBRAPL2_128_7275 (protein) MKIVEIDVDIKNEEQYNLALEILDEIAENSSPAVADLADAAKDLAESSKERGFDENVTAVDVLSEEDAEELRRIYEEIAEKLGREKVESVVRLEISDLEP | -0.585
31 | GBRAPL2_128_7285 (protein) MKLVTIDIKVENEEEYELAKKVLDEIAEEGSPAVAKLADAARDMLESEKEEGFKDGVSVADILSDEEAEELKELYEKLAEKYGKEKVNKIIELTVDDLPP | -0.134
32 | GBRAPL2_128_7281 (protein) MKLVTIDIDVENEEEYELVKKVLDEIIEKGSPEVADLADAAKDMLEESKKEGFKEKVSVADILSDEEAEELKKLFEELAKKYGEEKVNKHIELEIDDLPP | -0.33

Source: the supplement of paper PMC12632987
